In PubChem BioAssay (Tox21):
Records with an inconclusive call do not appear. Activity calls are given as the source filed them. Unless noted, calls come from the whole dose curve; as a rule, active = well fitted curve in the direction sought with a large enough effect in the repeat runs; inconclusive = weak or mixed curves; inactive = no such curve, though single readings can be large; an effect the other way counts as inactive or inconclusive.

Assays:
[1] = target: Peroxisome proliferator-activated receptor delta (Homo sapiens) (UniProt Q03181); experiment: qHTS assay to identify small molecule agonists of the peroxisome proliferator-activated receptor delta (PPARd) signaling pathway (AID 743212; calls by dose curve)
Procedure, shortened: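 Cells expressing a UAS-driven beta-lactamase reporter (PPARd-bla HEK293H) were given test compounds after a 5 h settle and kept at 37 C. Reporter activity was then measured as FRET fluorescence using LiveBLAzer B/G substrate.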

[2] = qHTS assay to identify small molecule antagonists of the peroxisome proliferator-activated receptor delta (PPARd) signaling pathway - cell viability counter screen (AID 743213); note: nearly all actives have a fitted effect of over 50% in size
Procedure, shortened: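 Luminescence from CellTiter-Glo, added after the bla read and incubated 30 min at room temperature, gives viability of HEK293H PPARd-bla cells exposed to compounds for 17 h at 37 C with 300 nM L165041.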

[3] = target: Peroxisome proliferator-activated receptor delta (Homo sapiens) (UniProt Q03181); experiment: qHTS assay to identify small molecule antagonists of the peroxisome proliferator-activated receptor delta (PPARd) signaling pathway (AID 743215; active = well fitted inhibition curve with a large enough effect in the signal ratio in the repeat runs, not every such curve was filed as active; the % refers to the signal ratio;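 note: cells stimulated with agonist L165041 at 300 nM final during compound exposure; series mostly up to about 62 µM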)
Procedure, shortened: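 HEK293H GeneBLAzer PPARd UAS-bla reporter cells; cpd + L165041 300 nM final, 17 h 37 C; LiveBLAzer B/G FRET substrate 2 h RT; fluorescence intensity read-out. Antagonist mode.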

[4] = target: Bile acid receptor (Homo sapiens) (UniProt Q96RI1); experiment: qHTS assay to identify small molecule antagonists of the farnesoid-X-receptor (FXR) signaling pathway (AID 743217; active = well fitted inhibition curve with a large enough effect in the signal ratio in the repeat runs, not every such curve was filed as active; the % refers to the signal ratio)
Procedure, shortened: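 Read-out: beta-lactamase FRET fluorescence (LiveBLAzer B/G substrate, 2 h, room temperature) in GeneBLAzer FXR-UAS-bla HEK 293T cells. Compounds were co-dosed with 50 uM chenodeoxycholic acid (final) and incubated 16 h at 37 °C.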

[5] = qHTS assay to identify small molecule agonists of the farnesoid-X-receptor (FXR) signaling pathway - cell viability counter screen (AID 743218); note: nearly all actives have a fitted effect of over 45% in size
Procedure, shortened: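 Luminescence from CellTiter-Glo, read after 30 min at RT, reports viability of GeneBLAzer FXR-UAS-bla HEK 293T cells treated 16 h with compounds in the wells used for the beta-lactamase reporter.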

[6] = target: Bile acid receptor (Homo sapiens) (UniProt Q96RI1); experiment: qHTS assay to identify small molecule agonists of the farnesoid-X-receptor (FXR) signaling pathway (AID 743220; active = well fitted activation curve with a large enough effect in the signal ratio in the repeat runs, not every such curve was filed as active; the % refers to the signal ratio)
Procedure, shortened: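 FXR-UAS-bla HEK 293T cells carrying a UAS-driven beta-lactamase reporter were plated for 5 h at 37C/5% CO2, then exposed to DMSO-dissolved Tox21 10K compounds for 16 h at 37C. A LiveBLAzer B/G FRET substrate was loaded for 2 h at room temperature before fluorescence reading.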

[7] = qHTS assay to identify small molecule antagonists of the farnesoid-X-receptor (FXR) signaling pathway - cell viability counter screen (AID 743221; active = well fitted cell-killing curve with a large enough effect in the repeat runs, not every such curve was filed as active; note: nearly all actives have a fitted effect of over 50% in size)
Procedure, shortened: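 CellTiter-Glo, 30 min RT, luminescence; same wells as the LiveBLAzer FRET read. Cells: FXR-UAS-bla HEK 293T. Treatment: compound with chenodeoxycholic acid 50 uM final, 16 h at 37 C.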

[8] = qHTS assay to identify small molecule agonists of the vitamin D receptor (VDR) signaling pathway - cell viability counter screen (AID 743224); note: series mostly up to about 63 µM; nearly all actives have a fitted effect of over 50% in size
Procedure, shortened: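 Cytotoxicity counter screen: VDR-bla cells, 16 h compound exposure at 37C, 5% CO2; CellTiter-Glo luminescence, 30 min RT, same wells as bla read.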

[9] = target: Vitamin D3 receptor (Homo sapiens) (UniProt P11473); experiment: qHTS assay to identify small molecule antagonists of the vitamin D receptor (VDR) signaling pathway (AID 743223; active = well fitted inhibition curve with a large enough effect in the signal ratio in the repeat runs, not every such curve was filed as active; the % refers to the signal ratio)
Procedure, shortened: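 After VDR-bla cells are plated and left 4 h at 37C, DMSO-dissolved compounds and 3 nM (final) calcitriol agonist are added. Incubation continues 16 h at 37C; FRET beta-lactamase substrate then develops 2 h at room temperature.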

[10] = target: Vitamin D3 receptor (Homo sapiens) (UniProt P11473); experiment: qHTS assay to identify small molecule agonists of the vitamin D receptor (VDR) signaling pathway (AID 743222; calls by dose curve)
Procedure, shortened: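 Beta-lactamase reporter readout (LiveBLAzer B/G FRET, 2 h RT) in VDR-bla cells after 16 h compound treatment at 37C, 5% CO2; cells pre-incubated 4 h before pin transfer of DMSO solutions.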

Measured: Potency

Sequence of Bile acid receptor (Homo sapiens) (Q96RI1 whole entry, looked up): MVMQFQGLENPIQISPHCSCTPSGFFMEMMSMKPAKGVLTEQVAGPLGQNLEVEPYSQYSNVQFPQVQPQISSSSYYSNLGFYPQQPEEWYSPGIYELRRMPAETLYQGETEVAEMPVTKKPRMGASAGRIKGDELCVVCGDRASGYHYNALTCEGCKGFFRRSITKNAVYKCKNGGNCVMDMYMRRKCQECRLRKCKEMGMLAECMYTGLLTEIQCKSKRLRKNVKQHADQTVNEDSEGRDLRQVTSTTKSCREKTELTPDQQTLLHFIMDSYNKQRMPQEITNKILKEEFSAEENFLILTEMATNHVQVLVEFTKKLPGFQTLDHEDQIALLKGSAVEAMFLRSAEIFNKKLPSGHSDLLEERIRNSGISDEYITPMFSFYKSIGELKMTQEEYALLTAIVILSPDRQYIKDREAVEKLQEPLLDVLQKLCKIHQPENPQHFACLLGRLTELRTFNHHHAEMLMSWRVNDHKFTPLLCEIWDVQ
Sequence of Peroxisome proliferator-activated receptor delta (Homo sapiens) (Q03181 whole entry, looked up): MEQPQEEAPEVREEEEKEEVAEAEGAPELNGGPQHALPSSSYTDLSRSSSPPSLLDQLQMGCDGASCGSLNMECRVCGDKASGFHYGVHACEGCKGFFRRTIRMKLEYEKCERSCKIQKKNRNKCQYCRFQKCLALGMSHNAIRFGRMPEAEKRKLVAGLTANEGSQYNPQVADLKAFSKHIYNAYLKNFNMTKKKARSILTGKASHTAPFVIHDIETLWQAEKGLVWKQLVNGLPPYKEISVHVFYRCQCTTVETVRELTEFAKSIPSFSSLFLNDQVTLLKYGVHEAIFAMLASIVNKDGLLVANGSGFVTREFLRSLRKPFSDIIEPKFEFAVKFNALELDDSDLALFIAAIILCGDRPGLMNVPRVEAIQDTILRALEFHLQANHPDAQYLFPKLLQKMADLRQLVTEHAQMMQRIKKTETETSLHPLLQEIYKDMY
Sequence of Vitamin D3 receptor (Homo sapiens) (P11473 whole entry, looked up): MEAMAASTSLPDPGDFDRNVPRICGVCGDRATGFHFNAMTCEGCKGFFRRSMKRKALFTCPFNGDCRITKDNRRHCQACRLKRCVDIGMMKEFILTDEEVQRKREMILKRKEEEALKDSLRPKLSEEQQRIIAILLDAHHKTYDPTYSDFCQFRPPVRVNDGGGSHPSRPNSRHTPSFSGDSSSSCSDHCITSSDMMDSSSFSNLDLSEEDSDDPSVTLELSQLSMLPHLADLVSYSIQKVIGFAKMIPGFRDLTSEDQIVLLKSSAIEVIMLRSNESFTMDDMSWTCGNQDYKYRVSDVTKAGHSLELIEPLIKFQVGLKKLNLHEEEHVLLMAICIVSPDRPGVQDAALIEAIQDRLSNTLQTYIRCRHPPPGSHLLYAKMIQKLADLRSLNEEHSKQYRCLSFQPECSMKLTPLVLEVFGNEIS

CC(C)OS(C)(=O)=O
not listed: [9] | [10]
inactive: all other assays above

Clc1ccc(CCC(Cn2ccnc2)Sc2c(Cl)cccc2Cl)cc1 (centres undefined)
inactive: [1]

O=C1NCN(c2ccccc2)C12CCN(CC1COc3ccccc3O1)CC2 (centres undefined)
inactive: [1] | [3] | [7] | [9] | [8]

CCCN(CC)CC1COC2(CCC(C(C)(C)C)CC2)O1 (centres undefined)
not listed: [3] | [4] | [6]
inactive: all other assays above

C[C@]12Cc3nonc3C[C@@H]1CC[C@@H]1[C@@H]2CC[C@@]2(C)[C@H]1CC[C@]2(C)O
not listed: [7]
inactive: all other assays above

CCCCCCCCCBr
not listed: [4] | [6] | [7]
inactive: all other assays above

CC(C)CCCCCOC(=O)c1ccccc1C(=O)OCCCCCC(C)C
inactive: all assays above

Cc1ccc(OP(=O)(Oc2ccccc2)Oc2ccccc2)cc1
not listed: [4] | [7] | [10]
inactive: all other assays above

O=C(O)C1C2CCC(O2)C1C(=O)O (centres undefined)
not listed: [4] | [6] | [10]
inactive: all other assays above

O=C/C(Cl)=C(/Cl)C(=O)O
inactive: [1] | [2] | [7] | [10] | [8]

Clc1ccc(C(Cl)(Cl)Cl)c(Cl)c1
not listed: [4] | [6]
inactive: all other assays above
